In the library only some 21% were active in any assay of this set; here they are far more common.
D3 ag: agonists of human D3 dopamine receptor; D3R DiscoveRx beta-arrestin cells, luminescence, 90 min; max activation, %; 0.58% of 410,000 active; AID 652048; in the data active = max activation above about 30%
Target sequence (P35462 whole entry, looked up): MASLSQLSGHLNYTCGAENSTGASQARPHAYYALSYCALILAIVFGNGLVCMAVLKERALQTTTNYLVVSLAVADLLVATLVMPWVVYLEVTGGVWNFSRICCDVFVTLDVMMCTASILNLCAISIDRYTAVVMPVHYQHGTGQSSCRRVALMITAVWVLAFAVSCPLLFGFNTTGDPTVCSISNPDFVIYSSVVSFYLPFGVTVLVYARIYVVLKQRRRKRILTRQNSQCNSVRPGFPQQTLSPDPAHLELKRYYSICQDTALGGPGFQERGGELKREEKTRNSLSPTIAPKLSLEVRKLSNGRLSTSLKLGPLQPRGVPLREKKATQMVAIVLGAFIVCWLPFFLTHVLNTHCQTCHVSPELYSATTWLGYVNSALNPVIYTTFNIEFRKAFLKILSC
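Agonist mode: compounds and dopamine controls were applied to plated cells for 90 min at 37 degrees C after an overnight attachment at 1500 cells/well. Luminescent read-out followed 30 - 60 minutes at room temperature with DiscoveRx detection reagent.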
ClpP mod: qHTS Assay for Activators of ClpP | purified B. subtilis ClpP, FRET peptide cleavage, 20 min | Potency, µM (series often up to 57.5 µM) | 1.9% of 340,000 active | AID 651965, 2013; active = well fitted falling curve with a large enough effect; inconclusive = small, poorly fitted or top-dose-only effect; inactive = no such curve, though single readings can be large or run the other way; note: the source files actives as falling curves though it sought activators and does not explain the sign; nearly all actives have a fitted effect of over 65% in size
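Buffer: 100 mM Tris/HCl pH8, 100 mM KCl, 0.05% low protease BSA, 2.5% glycerol, 0.01% Tween-20. ClpP 10 microg/mL final; 20 min RT; delta FRET normalized to ADEP and DMSO controls.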
DT40 TDP1 CPT: growth inhibition of DT40 Tdp1-/-;hTDP1 cells with camptothecin (screen for TDP1 inhibitors); chicken DT40 Tdp1-/-;hTDP1 cells + 20 nM CPT, ATP luminescence, 48 h; Potency, µM (series often up to 46.2 µM), most hits filed as inhibitors; 12% of 420,000 active; AID 686979; note: nearly all actives have a fitted effect of over 55% in size
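Chicken DT40 Tdp1-/- cells stably complemented with human TDP1 were seeded at 400 cells/well in medium containing 20 nM camptothecin, exposed to pin-transferred compounds, and grown at 37 °C for at least 48 hr. Viability was read as ATP luminescence.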
D3 antag: antagonists of human D3 dopamine receptor. P35462. D3R cells, DiscoveRx beta-arrestin luminescence, antagonist mode; hits give low values. max response, negative = inhibition, %. 2.5% of 360,000 active. AID 652054; in the data active = max response below about -50%; inconclusive = no clear call, values can overlap the other calls
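Cells plated overnight at 1500 cells/well, then exposed to library compounds with dopamine controls for 90 minutes at 37 degrees C. DiscoveRx reagent added for 30–60 minutes at room temperature; luminescence read, quantitative HTS format.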
DT40 TDP1 no CPT: qHTS for Inhibitors of human tyrosyl-DNA phosphodiesterase 1 (TDP1): qHTS in cells in absence of CPT; DT40 Tdp1-/- hTDP1 cells, no CPT, ATP luminescence, 48 h; Potency, µM (titrated, usually from 46.2 µM), usual class: inhibitors; 15% of 420,000 active; AID 686978, 2013; note: nearly all actives have a fitted effect of over 55% in size
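A cellular qHTS used chicken DT40 cells lacking endogenous Tdp1 but carrying stably transfected human TDP1. Compounds were applied without camptothecin, and cell growth kinetics were judged by ATP-dependent luminescence after ≥48 hr.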
IL1B secr inh: blocks inflammasome-driven IL-1 beta release | activity change, % at 57.5 µM | THP-1 LPS/ATP IL-1B secretion, AlphaLISA, 16 h; hits give low values | AID 743279 | 4.7% of 360,000 active; in the data active = activity change below about -50%; inconclusive = mostly about -30% to -49%
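THP-1 cells pretreated 1 hr with compounds (up to 57.5 uM final), then stimulated with LPS (250 ng/mL final) plus ATP (1.25 mM final); secreted IL-1B measured by AlphaLISA after 16 hr, decreased signal indicating inhibition.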
Each line names hits and unclear results; the compound was inactive in the other large screens. Unless noted, calls come from the whole dose curve; as a rule, active = well fitted inhibition curve with a large enough effect; inconclusive = small, poorly fitted or top-dose-only effect; inactive = flat fitted curve, though single readings scatter.

CCOc1ccc(S(=O)(=O)Nc2ccc3c(c2)c(C(C)=O)c(C)n3S(=O)(=O)c2ccc(OCC)cc2)cc1	DT40 TDP1 CPT 20.6µM, DT40 TDP1 no CPT 5.17µM (no result: D3 antag, IL1B secr inh)
CSCCC(NC(=O)c1cccc([N+](=O)[O-])c1)C(=O)OCC(=O)N1CCCC1=O (stereo not given)	none
O=[N+]([O-])c1cc(/C=N/Nc2nc(N3CCOCC3)nc(N3CCOCC3)n2)ccc1Cl	none
COCC(=O)Nc1cc(C(=O)N2CCSCC2)cc2nc(-c3ccccc3)n(C)c12	none (no result: D3 ag, ClpP mod, D3 antag, IL1B secr inh)
CCOc1ccccc1/C=C(/NC(=O)c1ccccc1)C(=O)NC(C)c1ccccc1 (stereo not given)	DT40 TDP1 CPT 23µM, DT40 TDP1 no CPT inconclusive
Cc1ccc(CN=c2c([N+](=O)[O-])nn(-c3ccc(Cl)cc3)n2O)cc1	DT40 TDP1 CPT inconclusive, DT40 TDP1 no CPT inconclusive
COC(=O)c1cc(C(=O)c2cc(F)ccc2O)cn2c(=O)c3c(C)c(C)sc3nc12	DT40 TDP1 CPT 4.11µM
O=C(CSc1nc2ccc(Nc3nc(N4CCOCC4)nc(N4CCOCC4)n3)cc2s1)N1CCOCC1	DT40 TDP1 CPT 21µM, DT40 TDP1 no CPT 18µM
Cc1ccc(S(=O)(=O)Oc2ccccc2/C=N/NC(N)=S)cc1	DT40 TDP1 CPT 4.1µM, DT40 TDP1 no CPT 6.5µM
CC(C)CCNC(=S)Nc1ccccn1	DT40 TDP1 CPT inconclusive, DT40 TDP1 no CPT 23.1µM
CCCCNc1ncnc2c1cnn2Cc1ccc(Cl)cc1	DT40 TDP1 CPT 9.2µM, DT40 TDP1 no CPT 6.5µM
O=C(Nc1ccccc1)OCCN1CCN(Cc2ccccc2)CCC1=O	none
Cc1ccc(-c2cc(-c3nnc(SCC(=O)N(C)CCC#N)n3N)c3ccccc3n2)cc1	ClpP mod 15.8µM, DT40 TDP1 no CPT inconclusive, IL1B secr inh inconclusive
Cc1cccc(NC(=O)C2CCN(S(=O)(=O)c3cccc4nonc34)CC2)c1	none (no result: ClpP mod)
Cc1csc2c(N(C)CCO)ncnc12	none
CCOc1ccc(CNC(=O)C2CCN(S(=O)(=O)c3cn(C)cn3)CC2)cc1	none (no result: D3 antag, IL1B secr inh)
Nc1cc(Cl)nc(N/N=C/c2c(O)ccc3ccccc23)n1	DT40 TDP1 CPT inconclusive, D3 antag -146, DT40 TDP1 no CPT 16µM
CCCN(CCC)CCCNC(=O)c1cc2cc3ccc(Cl)cc3nc2o1	DT40 TDP1 CPT inconclusive, DT40 TDP1 no CPT inconclusive
O=C(C1CC1)N1CCN(c2ccnc3cc(Cl)ccc23)CC1	DT40 TDP1 CPT inconclusive, D3 antag -68, DT40 TDP1 no CPT inconclusive
N=c1c(C(=O)NCc2ccco2)cc2c(=O)n3ccccc3nc2n1C1CCCC1	DT40 TDP1 no CPT inconclusive (no result: ClpP mod)
Cc1cccc(C(=O)N2CCN(c3ccc([N+](=O)[O-])c(NCc4ccco4)c3)CC2)c1	DT40 TDP1 CPT inconclusive, DT40 TDP1 no CPT 21µM
O=C(NCCN1CCN(c2cccc(Cl)c2)CC1)C1CCCN(S(=O)(=O)c2cnc[nH]2)C1 (stereo not given)	DT40 TDP1 CPT inconclusive, D3 antag -86, DT40 TDP1 no CPT inconclusive
CS(=O)(=O)N1CCN(C(=O)Cc2ccccc2Cl)CC1	none (no result: ClpP mod)
Cc1nc(N2CCOCC2)nc(Oc2ccccc2)c1[N+](=O)[O-]	none
CCOC(=O)c1c(C)[nH]c(C(=O)CN2C(=O)NC(C)(c3ccc(C)cc3)C2=O)c1C (stereo not given)	DT40 TDP1 CPT inconclusive, DT40 TDP1 no CPT 23µM

Assay outcomes deposited in PubChem by National Center for Advancing Translational Sciences (NCATS).
